High-throughput results (PubChem)
Rows were chosen to be rich in hits. Some 2.2% of all compounds tested hit in one or more screens of this group.
IEC-6 cytotox = kills IEC-6 intestinal cells in KLF5 counter-screen. 290,000 tested, 0.78% active. inhibition, % at 5 µM. IEC-6 cytotoxicity, luminescence viability; in the data active means inhibition above about 22%;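 further: 0% = plate median of test compound wells and 100% = cytotoxic reference compound wells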
APP 5UTR inh = APP translation inhibition | SH-SY5Y APP 5'UTR-luciferase reporter, luminescence | inhibition, % at 2 µM | 190,000 tested, 0.82% active;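 active means inhibition above a set limit, derived from the sample mean plus 3 SD, cut at about 45% in these data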
Ba/F3 V617F tox = loss of viability in JAK2V617F-driven Ba/F3 cells. Ba/F3 EpoR-JAK2V617F viability, ATP luminescence. 220,000 tested, 1.1% active. inhibition, % at 5.6 µM;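 active means inhibition above the campaign mean plus 3 SD over all tested compounds, cut at about 24% in these data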;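 further: cytokine-independent growth of Ba/F3 cells driven by EpoR plus mutant JAK2; 0% = DMSO-treated cells and 100% = JAK inhibitor I control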
BaF3 tox = counter-screen for JAK2V617F inhibitors: parental Ba/F3 viability inhibitors; CellTiter-Glo ATP luminescence; inhibition, % at 5.6 µM; 220,000 tested, 1.1% active;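 active means inhibition above a per-campaign cutoff, the mean inhibition of all tested compounds plus 3 SD, cut at about 27% in these data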;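 further: 0% = DMSO wells and 100% = JAK Inhibitor I control wells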
aSyn 5UTR inh = MLPCN primary screen, SNCA 5' untranslated region | 300,000 tested, 0.82% active | AID 1813 | inhibition, % (tested at 7.5 µM) | alpha-synuclein 5'UTR reporter, inhibitor activity; in the data active means inhibition above about 60%;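 further: H4 neuroglioblastoma cells stably carrying SNCA 5'UTR luciferase fusion; 0% = DMSO wells and 100% = positive control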
KLF5 inhibitor = inhibitors of KLF5 expression; 290,000 tested, 0.23% active; inhibition, % at 5 µM; DLD-1 KLF5 promoter-luciferase reporter, luminescence;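 active means inhibition above a per-plate limit of that plate's mean compound inhibition plus 3 SD, cut at about 60% in these data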;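 further: 0% = DMSO wells and 100% = LY294002 at 200 µM; higher means less KLF5 promoter-driven luciferase light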
* marks the source's active call; other numbers are inactive results; · = no result given.

SMILES	IEC-6 cytotox	APP 5UTR inh	Ba/F3 V617F tox	BaF3 tox	aSyn 5UTR inh	KLF5 inhibitor
Cn1cccc1/C=N/NC(=O)c1cc(-c2cccs2)nc2ccccc12	0	47*	-2	3	27	-20
O=C(Nc1ccccc1N1CCCCC1)c1ccc(-c2cc(Cl)ccc2Cl)o1	·	·	·	·	20	·
CCCCn1c(N)c(N(CC(C)C)C(=O)c2ccc(C)c(S(=O)(=O)N3CCCCC3)c2)c(=O)[nH]c1=O	·	·	·	·	10	·
Cn1c(SCCOc2ccccc2Cl)nnc1-c1cccs1	0	-38	35*	37*	-37	-49
COc1ccc(C(=O)NCCS(=O)(=O)N2CCN(C(=O)c3ccco3)CC2)cc1	·	·	·	·	8	·
CCN(CC)CCCNc1oc(/C=C/c2ccccc2)nc1C#N	3	·	-4	3	-64	-29
Cc1c(Cl)cccc1NC(=S)Nc1ccc2[nH]c(=O)[nH]c2c1	-9	·	-1	-2	1	-8
COc1ccc(Nc2oc(COc3ccccc3F)nc2C#N)cc1	4	-1	-1	3	38	-20
O=C(O)Cc1c(C(=O)O)nnn1-c1ccc(Cl)cc1Cl	-4	50*	3	6	7	-16
Cc1ccc(NC(=O)c2ccc(S(=O)(=O)N3CCOCC3)cc2)c(C)c1	-2	·	·	·	4	-28
CN1CCN(c2ccc(S(=O)(=O)N3CCCCC3)cc2NC(=O)Cc2ccc(Cl)cc2)CC1	3	-19	52*	38*	23	-23
COCCN(C(=O)CCC(=O)Nc1ccccn1)C(C(=O)NCCC(C)C)c1ccc(C)cc1 (configuration not stated)	-4	·	·	·	0	-14
CCOc1cccc(/C=N/NC(=S)Nc2cc(S(=O)(=O)N3CCOCC3)ccc2N2CCOCC2)c1O	-1	54*	0	3	81*	-3
CC(=NC1CC1)c1c(-c2ccccc2)[nH]n(-c2nc3ccccc3s2)c1=O	-2	-6	0	5	-33	-47
COc1ccc(CCNc2ncnc3sccc23)cc1OC	22	-28	64*	69*	-21	52
CCN(c1ccc(NC(=O)c2cccc(S(=O)(=O)N3CCN(C)CC3)c2)cc1)C(C)C	-2	·	·	·	-8	-37
CCOc1ccc(-c2cc(C(=O)N3CCN(C)CC3)c3ccccc3n2)cc1	-2	-37	1	7	-136	-54
COc1ccc(C(=O)/C=C/C(=O)N(CC(=O)NC2CCCCC2)Cc2ccccc2OC)c(O)c1	-4	75*	-3	3	-36	-21
O=C(NC(=Nc1ccccc1)N1CCOCC1)Nc1ccccc1	0	-17	1	96*	-36	-12
COc1ccc(CNc2ncc(-c3ccc(F)cc3)n2C)c2ccccc12	5	·	·	·	65*	0
CCOc1ccc(-c2nc(CSCC(=O)NCc3ccco3)c(C)o2)cc1	1	48*	-3	2	46	18
Nc1cccc(C(=O)OCC(=O)Nc2cccc3c2C(=O)c2ccccc2C3=O)c1	2	10	1	4	16	-24
N/C(=N\OC(=O)c1ccccc1Cl)c1ccccn1	11	-123	11	15	84*	-23
COc1ccc(NC(=O)c2c(N)no[n+]2[O-])c(OC)c1	-2	15	-3	2	-6	-32
c1ccc(N2CCN(c3nnnn3-c3ccccc3)CC2)cc1	-5	48*	-2	2	-19	8
SMILES	IEC-6 cytotox	APP 5UTR inh	Ba/F3 V617F tox	BaF3 tox	aSyn 5UTR inh	KLF5 inhibitor
COc1ccc(-n2c(CCC(=O)O)ccc2-c2ccccc2)cc1	-8	-5	18	29*	-8	-34
CNC(=S)N/N=C/c1cc(Br)c(OCc2ccncc2)c(OC)c1	2	·	·	·	30	-26
COc1cc(NC(=O)c2cccc(C)c2)ccc1NC(=O)c1cc2ccccc2o1	-8	·	·	·	-13	-16
Cc1ccc(C)c(Nc2c([N+](=O)[O-])cc(C(=O)N3CC(=O)Nc4ccccc43)cc2[N+](=O)[O-])c1	3	3	-2	2	78*	-2
CCC(=O)NC(c1ccc(C)cc1)c1cc([N+](=O)[O-])c2cccnc2c1O (configuration not stated)	1	26	3	9	64*	-1
OC(COc1ccc(CNCCc2ccc(C(F)(F)F)cc2)cc1)CN1CCCCC1 (configuration not stated)	99*	14	102*	103*	82*	-16
COc1ccc(NC(=O)C2CCCN(S(=O)(=O)c3ccc4c(c3)CCCN4C(C)=O)C2)cc1Cl (configuration not stated)	-10	·	·	·	-12	-22
Cc1cccc(C)c1OCC(O)CN(Cc1ccccc1O)C1CCCCC1 (configuration not stated)	1	4	2	3	62*	-38
COc1cc2ccccc2cc1C(=O)Nc1sc2c(c1C(N)=O)CCN(C(C)C)C2	15	·	·	·	102*	-11
Oc1[nH]c2ccccc2c1N=Nc1nc(Nc2ccccc2)nc(N2CCOCC2)n1	1	·	-1	-12	-2	-17
CCN(CC)S(=O)(=O)c1ccc(N/N=C(\C)c2ccc(OC)cc2O)nc1	-3	·	1	-3	78*	20
COc1ccc(C2=NN(C(=O)CCC(=O)O)C(c3ccc(F)cc3)C2)cc1 (configuration not stated)	-2	·	·	·	-5	-10
CCC(Sc1nc(-c2ccccc2)c(-c2ccccc2)[nH]1)C(=O)O (configuration not stated)	-4	·	·	·	-2	-83
O=C(NNc1c2ccccc2nc2ccccc12)c1ccc(O)cc1O	5	-12	72*	77*	-79	-24
CCc1nn2cc(-c3ccccc3)nc2s1	2	-153	-2	5	80*	-72
C=CCN=C1NN=C(c2cc(C)n(CCOC)c2C)CS1	-4	-2	-4	2	86*	0
CC(C)(C)C1=CC(=O)C(=O)C(C(C)(C)C)=C1	5	47*	-1	2	-21	-5
COc1ccc(-n2cnnc2SCC(=O)c2cc(C)n(Cc3cccs3)c2C)cc1	-2	1	2	7	-3	-16
COc1ccc(Cl)cc1C(Nc1cccnc1)c1ccc2cccnc2c1O (configuration not stated)	12	-4	9	0	52	57
O=[N+]([O-])c1ccc2nc(NS(=O)(=O)c3ccc(F)cc3)sc2c1	-3	·	·	·	6	5
N#CCCCC#Cc1ccc2c(c1)COc1c3ccccc3nn1-2	·	·	·	·	77*	·
COc1ccc(C(=O)N2CCCC(Nc3ccc(C)c(C)c3)C2)c(OC)n1 (configuration not stated)	-4	·	·	·	5	-5
COCCn1c(C)cc(C2=NNC(=NC3CC3)SC2)c1C	-8	88*	-2	5	112*	79*
O=C(Nc1ccc(Cl)cc1)Nc1csc([N+](=O)[O-])c1	5	·	30*	72*	1	-16
O=C1c2ccccc2C(=O)N1CCc1c[nH]c2ccc(O)cc12	-8	-14	-7	-5	6	-54
CCOC(=O)c1c(C)[nH]c(C(=O)OCC(=O)Nc2cc(C)ccc2OC)c1C	1	-14	-5	0	8	-4
COc1cccc(C(=O)Cn2c(=N)n(C)c3ccccc32)c1	2	-165	4	9	86*	-85
CCn1nc(C)c(CNC(=O)c2cc(COc3ccc(F)cc3Cl)on2)c1C	9	·	67*	64*	-10	-7
